# According to PubChem BioAssay:
# Active and inactive are the calls of the source. Unless noted, no rule for the calls is given here.
# What was measured:
# [1] = resazurin metabolic signal in HepG2 cells – cell-based, resazurin fluorescence, 24 h, PK04 Diversity Set, profiling panel (AID 1172); conditions: HepG2 viability, higher = more signal
# [2] = budding yeast growth changes without added modifier – OD600, strain BY4716, 24 h, basal condition, primary screen (AID 1173); conditions: S. cerevisiae BY4716 growth, OD600, 24 h; higher = more signal, called active from +8 up or from −8 down
# [3] = viability profiling in MM1S myeloma cells – cell-based, resazurin fluorescence, basal, 24 h, PK04 Diversity Set, profiling panel (AID 1174); conditions: higher = more signal, called active from +8 up or from −8 down;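 also: MM1S multiple myeloma cell line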
# [4] = target: Dihydroorotate dehydrogenase (quinone), mitochondrial (Plasmodium falciparum (isolate 3D7)) (UniProt Q08210); test: inhibition of P. falciparum DHODH – biochemical, C-terminal His tag, absorbance 600 nm, primary screen (AID 1175); conditions: PfDHODH enzyme, DCIP absorbance 600 nm; higher = more signal, called active from +8 up or from −8 down;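 also: recombinant parasite enzyme with a five histidine tag at its C terminus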
# Dihydroorotate dehydrogenase (quinone), mitochondrial (Plasmodium falciparum (isolate 3D7)), sequence (Q08210 whole entry, looked up): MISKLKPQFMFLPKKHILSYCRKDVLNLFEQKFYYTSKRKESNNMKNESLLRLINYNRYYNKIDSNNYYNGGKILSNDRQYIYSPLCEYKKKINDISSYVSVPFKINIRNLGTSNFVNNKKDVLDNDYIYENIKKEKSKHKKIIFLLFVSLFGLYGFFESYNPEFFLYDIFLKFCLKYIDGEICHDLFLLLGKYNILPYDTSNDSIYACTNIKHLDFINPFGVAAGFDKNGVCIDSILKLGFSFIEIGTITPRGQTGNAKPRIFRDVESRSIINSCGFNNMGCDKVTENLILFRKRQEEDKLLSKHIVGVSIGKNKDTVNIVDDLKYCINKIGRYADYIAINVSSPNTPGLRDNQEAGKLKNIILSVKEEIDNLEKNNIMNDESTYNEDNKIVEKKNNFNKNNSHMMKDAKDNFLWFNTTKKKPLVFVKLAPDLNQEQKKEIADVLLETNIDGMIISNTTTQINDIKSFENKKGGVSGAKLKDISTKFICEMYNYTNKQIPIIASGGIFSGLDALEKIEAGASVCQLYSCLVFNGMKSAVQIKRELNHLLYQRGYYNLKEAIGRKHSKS
# [5] = inhibition of PAO1 biofilm formation – strain PAO1, LB-PBS medium, absorbance 600 nm, primary screen (AID 1176); conditions: P. aeruginosa PAO1 growth/biofilm, A600, 12 h; higher = more signal
# [6] = growth modulation of vineyard yeast isolate – strain RM11-1a, OD600, basal, 24 h, primary screen (AID 1177);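 also: cultures grown under basal conditions with no added stressor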; conditions: S. cerevisiae RM11-1a growth, OD600, 24 h; higher = more signal, called active from +8 up or from −8 down
# [7] = growth of efflux-deficient E. coli DRC39 – strain DRC39, OD650, 24 h, E. coli filamentation inducers, primary screen (AID 1178);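 also: growth measured as culture turbidity by optical density at 650 nm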; conditions: E. coli DRC39 acrAB, higher = more signal, called active from +8 up or from −8 down
# [8] = growth of efflux-deficient E. coli DRC39 – strain DRC39, OD650, 48 h, E. coli filamentation inducers, primary screen (AID 1179);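 also: screen aims at cell division blockers that make cells filament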; conditions: E. coli DRC39 delta-acrAB growth, higher = more signal, called active from +8 up or from −8 down
# [9] = viability profiling in RPMI8226 myeloma cells – cell-based, resazurin fluorescence, basal, 24 h, PK04 Diversity Set, profiling panel (AID 1180); conditions: higher = more signal;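 also: RPMI8826 multiple myeloma cell line at 5000 cells per well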
# [10] = target: E3 ubiquitin-protein ligase XIAP (Homo sapiens) (UniProt P98170); test: small molecules binding XIAP protein – biophysical, small-molecule microarray, fluorescence 635 nm, primary screen (AID 1181); conditions: higher = more signal;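 also: score merges 667 nm emission and signal to noise over triplicate slides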
# E3 ubiquitin-protein ligase XIAP (Homo sapiens), sequence (P98170 whole entry, looked up, the tested form may be a part): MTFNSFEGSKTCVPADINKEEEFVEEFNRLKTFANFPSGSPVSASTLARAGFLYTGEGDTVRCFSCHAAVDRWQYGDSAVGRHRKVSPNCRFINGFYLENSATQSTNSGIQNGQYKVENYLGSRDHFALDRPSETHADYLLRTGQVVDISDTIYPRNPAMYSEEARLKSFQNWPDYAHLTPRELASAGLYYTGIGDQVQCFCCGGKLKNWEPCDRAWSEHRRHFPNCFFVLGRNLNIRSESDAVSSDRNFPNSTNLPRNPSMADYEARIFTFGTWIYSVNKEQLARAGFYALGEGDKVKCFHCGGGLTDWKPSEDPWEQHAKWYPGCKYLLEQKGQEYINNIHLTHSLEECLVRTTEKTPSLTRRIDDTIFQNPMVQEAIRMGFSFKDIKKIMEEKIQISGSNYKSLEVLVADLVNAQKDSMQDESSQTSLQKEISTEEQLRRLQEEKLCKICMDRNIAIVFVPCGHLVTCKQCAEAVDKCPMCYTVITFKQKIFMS
# [11] = test system: XIP peptide (Xip251-270) binding; test: XIP fragment 251-270 binding compounds – biochemical, small-molecule microarray, fluorescence 635/667 nm, 0.1 µg/mL protein, primary screen (AID 1182); conditions: fluorescent protein binding, 635 nm, higher = more signal, called active from +8 up or from −8 down
# [12] = test system: XIP peptide (Xip251-270); test: compounds binding XIP fragment 251-270 – biochemical, small-molecule microarray, fluorescence 635/667 nm, 0.5 µg/mL protein, primary screen (AID 1183); conditions: fluorescence 635 nm, higher = more signal
# [13] = blood-stage malaria parasite viability loss – strain 3D7, DAPI fluorescence, 100 nL, primary screen (AID 1184);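 also: parasites grown inside human red blood cells in medium with human serum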; conditions: P. falciparum 3D7 growth, 3 d, higher = more signal
# [14] = target: Homeobox protein Hox-A13 (Mus musculus) (UniProt Q62424); test: disruptors of Hoxa13 oligonucleotide interaction – biochemical, fluorescence polarization, labeled oligonucleotide, primary screen (AID 1185); conditions: Hoxa13:DNA binding, 15 min, higher = more signal, called active from +8 up or from −8 down
# Homeobox protein Hox-A13 (Mus musculus), sequence (Q62424 whole entry, looked up): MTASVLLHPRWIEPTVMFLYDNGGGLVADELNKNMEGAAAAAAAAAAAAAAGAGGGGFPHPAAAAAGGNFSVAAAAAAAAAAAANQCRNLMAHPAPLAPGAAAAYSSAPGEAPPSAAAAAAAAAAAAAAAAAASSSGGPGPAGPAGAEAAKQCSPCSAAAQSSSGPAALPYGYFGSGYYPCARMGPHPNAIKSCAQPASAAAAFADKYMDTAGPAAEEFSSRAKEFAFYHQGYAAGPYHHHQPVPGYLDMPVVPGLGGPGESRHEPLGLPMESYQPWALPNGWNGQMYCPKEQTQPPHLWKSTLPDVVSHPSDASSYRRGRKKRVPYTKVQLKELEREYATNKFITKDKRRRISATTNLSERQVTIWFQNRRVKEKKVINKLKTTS
# [15] = blockers of DNA damage checkpoint Chk1 activation – imaging, HeLa, hydroxyurea, phospho-Chk1 antibody, percent positive cells, primary screen (AID 1186); conditions: hydroxyurea-induced phospho-Chk1 immunofluorescence imaging, higher = more signal
# [16] = blockers of DNA damage checkpoint Chk1 activation – imaging, HeLa, hydroxyurea, phospho-Chk1 nuclear intensity, primary screen (AID 1187); conditions: hydroxyurea-induced phospho-Chk1 immunofluorescence imaging, higher = more signal
SMILES,z-score [1],z-score [2],z-score [3],composite z-score [4],z-score [5],z-score [6],z-score [7],z-score [8],z-score [9],composite z-score [10],composite z-score [11],composite z-score [12],z-score [13],z-score [14],z-score [15],z-score [16]
O=C1[C@H]2C=C(I)[C@H](C[C@@H]2OCCCCO)[C@@]12CO2,0.187,-1.19 (inactive),-0.536 (inactive),-0.543 (inactive),0.13 (inactive),-0.192 (inactive),-0.682 (inactive),-0.405 (inactive),-0.304,-0.0448,-0.294 (inactive),-0.425,1.1,-1.94 (inactive),0.239 (inactive),-0.203 (inactive)
COC(=O)[C@@]1(Cc2ccccc2)[C@H]2c3cc(C(=O)N4CCCC4)n(Cc4c(CO)[nH]cc(C)c4=O)c3C[C@H]2CN1C(=O)c1ccccc1,-0.789,1.01 (inactive),-0.74 (inactive),0.255 (inactive),0.287 (inactive),0.624 (inactive),-0.384 (inactive),0.156 (inactive),-0.467,0.406,-0.528 (inactive),0.704,-1.46,-5.81 (inactive),0.754 (inactive),0.672 (inactive)
COc1ccc(-c2cc3c(c(Cc4ccccc4)n2)[Si](C(C)C)(C(C)C)OC3)cn1,0.177,-0.652 (inactive),-0.141 (inactive),0.653 (inactive),0.0429 (inactive),2 (inactive),0.184 (inactive),0.0876 (inactive),0.626,-0.0749,0.684 (inactive),-0.342,-2.79,-2.5 (inactive),-0.24 (inactive),-0.828 (inactive)
CC(c1ccccc1)C(O)C1C=CC2C(=O)N(c3ccccc3)C(=O)C2N1Nc1ccccc1 (centres undefined),-1.45,-0.652 (inactive),-1.4 (inactive),-0.191 (inactive),0.67 (inactive),0.0166 (inactive),-0.0789 (inactive),-0.565 (inactive),-1.28,0.255,1.06 (inactive),0.807,-0.417,-2.4 (inactive),0.2 (inactive),0.175 (inactive)
COc1ccc([C@H]2C[C@H]3C(I)=C[C@@H]2C(=O)[C@]32CO2)cc1,0.91,-9.78 (active),-0.306 (inactive),-0.174 (inactive),0.167 (inactive),-1.14 (inactive),1.73 (inactive),0.344 (inactive),0.867,0.288,-0.344 (inactive),0.68,0.456,-1.41 (inactive),0.125 (inactive),-0.217 (inactive)
CN(C)CCCCCCNC(=O)[C@@H]1C[C@@H]2C(=O)N3CCC[C@H]3C(=O)N2[C@@H]1c1ccc(O)cc1,-0.627,-0.732 (inactive),-0.235 (inactive),-1.7 (inactive),1.82 (inactive),-2.55 (inactive),0.966 (inactive),1.64 (inactive),-0.198,0.117,2.98 (inactive),0.929,0.199,0.647 (inactive),-0.849 (inactive),-0.147 (inactive)
CCOC(=O)C1=C[C@@H](C(C)C)N(S(=O)(=O)c2ccc(C)cc2)[C@H]1c1ccccc1F,-0.298,0.81 (inactive),-0.328 (inactive),-0.471 (inactive),0.133 (inactive),0.411 (inactive),-0.77 (inactive),0.0503 (inactive),-0.807,-0.139,1.01 (inactive),0.489,-0.864,-1.17 (inactive),0.503 (inactive),0.969 (inactive)
COc1ccccc1CN1C(=O)c2ccccc2[C@@H](C(=O)NCc2ccccc2)[C@@H]1c1ccc(CO)cc1,-0.678,0.0688 (inactive),0.122 (inactive),0.942 (inactive),-0.0528 (inactive),-0.0226 (inactive),-0.236 (inactive),-0.36 (inactive),0.427,-0.193,0.737 (inactive),0.785,-1.45,-1.22 (inactive),-0.295 (inactive),-0.0433 (inactive)
O=C(CS)NCCCCCNC(=O)[C@@H]1C[C@@H]2C(=O)NCC(=O)N2[C@@H]1c1ccc(O)cc1,-0.701,0.272 (inactive),-1.06 (inactive),0.424 (inactive),1.5 (inactive),-0.0231 (inactive),-0.401 (inactive),-1.04 (inactive),-0.492,-0.0536,0.366 (inactive),0.352,-1.16,-1.43 (inactive),0.258 (inactive),0.425 (inactive)
CC(=O)NCCCC[C@@H]1NC(=O)[C@H]2C[C@@H](C(=O)NCCCCCNC(=O)CS)[C@@H](c3ccc(O)cc3)N2C1=O,-0.0321,1.14 (inactive),0.0985 (inactive),0.452 (inactive),0.395 (inactive),0.949 (inactive),-0.553 (inactive),-0.574 (inactive),-0.213,0.0503,0.184 (inactive),0.805,0.147,-3.02 (inactive),0.0401 (inactive),0.176 (inactive)
C#CCN1[C@H](/C=C/C2CC2)[C@H](Cc2ccccc2)OC(=O)[C@@H]1Cc1ccccc1,0.512,0.169 (inactive),0.214 (inactive),-0.627 (inactive),-0.283 (inactive),0.0319 (inactive),-0.463 (inactive),-0.144 (inactive),0.454,0.0853,1.42 (inactive),0.513,-0.568,-0.837 (inactive),-0.315 (inactive),-0.418 (inactive)
O=C1O[C@H](c2ccccc2)[C@H](c2ccccc2)N2[C@H]1[C@@H](C(=O)NC[C@H](O)c1ccccc1)[C@]1(C(=O)Nc3ccccc31)[C@H]2c1ccc(O)cc1,-1,0.0934 (inactive),-1.16 (inactive),0.668 (inactive),0.346 (inactive),1.46 (inactive),0.759 (inactive),0.315 (inactive),-2.77,0.166,1.5 (inactive),0.665,-0.834,-4.25 (inactive),-0.0383 (inactive),0.188 (inactive)
COc1ccccc1CN1C(=O)c2ccccc2[C@@]2(Cc3ccccc3N(CCCN(C)C)C2=O)[C@@H]1c1ccc(CO)cc1,-0.434,0.259 (inactive),1.17 (inactive),-19.5 (active),0.282 (inactive),-0.746 (inactive),1.28 (inactive),0.468 (inactive),0.723,-0.113,0.0228 (inactive),0.216,-1.3,1.78 (inactive),-0.481 (inactive),-0.454 (inactive)
CC(=O)Nc1cc(Br)ccc1C(=O)NCc1ccccc1,0.184,-8.91 (active),-0.292 (inactive),0.663 (inactive),-0.131 (inactive),-0.294 (inactive),0.0344 (inactive),-0.785 (inactive),-0.108,-0.157,0.137 (inactive),0.201,1.3,-0.77 (inactive),0.0852 (inactive),0.516 (inactive)
COCCOC(=O)N1C(=O)[C@@]2(c3cc(C#CCCO)ccc31)[C@H](c1ccc(OCCO)cc1)N1[C@H](c3ccccc3)[C@H](c3ccccc3)OC(=O)[C@H]1[C@@H]2C(N)=O,-0.569,1.67 (inactive),-0.371 (inactive),0.561 (inactive),0.449 (inactive),3.69 (inactive),0.315 (inactive),0.399 (inactive),-0.103,-0.192,0.464 (inactive),0.779,-0.222,-1.33 (inactive),-0.0438 (inactive),0.51 (inactive)
NC(=O)N1C(=O)C2C(C1=O)C1C=C(CCCO)C2C(C2CC2)N1Cc1cc2c(cc1Br)OCO2 (centres undefined),-0.437,-1.85 (inactive),-0.264 (inactive),-0.659 (inactive),-0.778 (inactive),-0.492 (inactive),-0.298 (inactive),-0.562 (inactive),-0.46,0.0479,-0.0845 (inactive),-0.102,1.74,-7.26 (inactive),0.207 (inactive),0.727 (inactive)
COC(=O)[C@@]1(Cc2ccc(OC)cc2)[C@H]2c3cc(C(=O)N4CCCC4)n(Cc4nc5ccccc5[nH]4)c3C[C@H]2CN1C(=O)c1ccccc1,0.0719,1.36 (inactive),-1.79 (inactive),0.98 (inactive),-0.222 (inactive),0.736 (inactive),-0.0181 (inactive),-0.104 (inactive),-1.2,0.62,1.01 (inactive),0.636,-1.22,-2.23 (inactive),0.732 (inactive),0.409 (inactive)
C=CC1c2cc(O)c(OC)cc2CCN1Cc1cccc(OC(F)(F)F)c1 (centres undefined),0.125,-16.7 (active),-4.17 (inactive),-5.06 (inactive),0.0898 (inactive),-13.7 (active),1.2 (inactive),0.738 (inactive),-2.3,0.0304,1.81 (inactive),0.918,-1.8,-4.91 (inactive),0.08 (inactive),0.362 (inactive)
CCOC(=O)C[C@H]1[C@H](OC(=O)c2ccc(C(=O)c3ccccc3)cc2)[C@@H](NC(=O)Cc2ccc(OC)cc2)c2cc(OCCCO)ccc2N1C(=O)c1ccc2ccccc2n1,-0.0666,-0.337 (inactive),-0.0911 (inactive),0.764 (inactive),0.207 (inactive),0.11 (inactive),-0.572 (inactive),-0.335 (inactive),0.273,0.0801,0.845 (inactive),0.172,-0.129,-1.9 (inactive),0.112 (inactive),-0.189 (inactive)
